# High-throughput results: PubChem, National Center for Advancing Translational Sciences (NCATS)
# ATXN viability = Viability Counterscreen for Primary qHTS for Inhibitors of ATXN expression; S2 cells (HEK-293 line with an ATXN2-luciferase reporter) viability, CellTiter-Fluor protease fluorescence, 24 h; Potency, µM (doses to about 56.7 µM), actives largely listed as cytotoxic; 400,000 tested, 0.49% active; AID 651635, 2014; further: nearly all actives have a fitted effect of over 40% in size
# DT40 TDP1 no CPT = qHTS for Inhibitors of human tyrosyl-DNA phosphodiesterase 1 (TDP1): qHTS in cells in absence of CPT; 420,000 tested, 15% active; Potency, µM (series often up to 46.2 µM), for the others: top-dose activity change, negative = growth inhibition, actives largely listed as inhibitors; DT40 Tdp1-/- hTDP1 cells, no CPT, ATP luminescence, 48 h; further: on the % scale 0 is the no-effect control and ±100 the full control effect; nearly all actives have a fitted effect of over 55% in size
#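 Readout: luminescence from CellTiter-Glo after 30 min in the dark at RT. Cells: DT40 Tdp1-/- with stable hTDP1, 400/well. Exposure: compounds alone, ≥48 hr, 37 °C.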
# TGFb inhibitor = qHTS for Inhibitors of TGF-b; HepG2 CAGA-GFP TGF-b/SMAD3 reporter, GFP fluorescence, 18 h; TGF-beta stimulated, 500 pg/mL final; Potency, µM (top dose mostly 46.1 µM), for the others: top-dose activity, negative = inhibition, most hits filed as inhibitors; 410,000 tested, 1.2% active; further: on the % scale 0 is the no-effect control and ±100 the full control effect; nearly all actives have a fitted effect of over 65% in size
#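 TGF-beta reporter screen: HEPG2 CAGA-GFP, 1% FBS, 500 pg/mL TGF-beta final, 18 h; per-cell GFP summed per well; curves fitted and categorized by class.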
# ATXN2 expr inh = Primary qHTS for Inhibitors of ATXN expression | AID 1745845, 2022 | HEK-293 ATXN2-luciferase reporter, luminescence, 24 h | Potency, µM (series often up to 57 µM), for inactives: at the highest dose activity change, negative = inhibition, hits mostly inhibitors | 360,000 tested, 0.72% active; further: on the % scale 0 is the no-effect control and ±100 the full control effect; nearly all actives have a fitted effect of over 55% in size
#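 qHTS (up to 57 uM final) was run with 24 h compound exposure of reporter cells at 37 °C. Each well was multiplexed: SteadyGlo luminescence measured ATXN2-luciferase expression after a fluorogenic Gly-Phe-AFC viability readout (25 uM final).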
# DT40 TDP1 CPT = qHTS for Inhibitors of human tyrosyl-DNA phosphodiesterase 1 (TDP1): qHTS in cells in presence of CPT; Potency, µM (doses to about 46.2 µM), for inactives: at the highest dose activity change, negative = growth inhibition, actives largely listed as inhibitors; chicken DT40 Tdp1-/-;hTDP1 cells + 20 nM CPT, ATP luminescence, 48 h; 420,000 tested, 12% active; further: on the % scale 0 is the no-effect control and ±100 the full control effect; nearly all actives have a fitted effect of over 55% in size
#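 Cell growth measured by CellTiter-Glo luminescence after a minimum 48 h, 37 C compound exposure with 20 nM CPT in Tdp1-knockout DT40 cells stably expressing hTDP1, seeded 400/well; qHTS titration format.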
# HepG2 viability = qHTS for Inhibitors of TGF-b: Cytotox Counterscreen; Potency, µM (highest dose often 46.1 µM), for the others: at the highest dose activity change, negative = cytotoxicity, most hits filed as cytotoxic; HepG2 CAGA-GFP viability, ATP luminescence, 18 h; AID 588856, 2011; 410,000 tested, 0.76% active
#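 CellTiter-Glo luminescence gave cytotoxicity after 18 hours at 37 degrees C. The cells were HepG2 CAGA-GFP in 1% FBS DMEM, stimulated with 500 pg/mL TGF-beta after compound addition. %Activity was normalised to no-cell wells (complete cell-killing) and DMSO (no toxicity), and curves were fitted and classified.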
# Numbers without * were called inactive; i = inactive; ? = inconclusive; . = no result given; [ ] = remark or other dose. Most compounds without a hit are left out; they make up all but 17% or so of the library. The call rests on the fitted dose curve; in most records, active means well fitted curve in the direction sought with a large enough effect; inconclusive means small, poorly fitted or top-dose-only effect, or another doubt; inactive means no such curve, though single readings can be large; an effect the other way counts as inactive or inconclusive. Potency means the concentration at half of the fitted maximal effect.
SMILES,ATXN viability,DT40 TDP1 no CPT,TGFb inhibitor,ATXN2 expr inh,DT40 TDP1 CPT,HepG2 viability
Cc1cccc(C(=O)CC(=O)c2cc(Cl)ccc2O)c1,i,4.11µM*,?,?,3.26µM*,-91.6%
Oc1cccc(C=NNc2ccccn2)c1,i,-18.8%,?,43.0%,-24.4%,2.4%
Cc1cc(C(=O)Nc2nc3c(s2)CCCC3)cs1,i,?,-3.4%,-21.1%,?,-7.1%
CC(C)(C)C(=O)N(Cc1ccc(Cl)cc1)c1cnccn1,?,11.6µM*,-17.3%,.,?,-13.9%
CC(=O)[C@]1(O)Cc2c(O)c3c(c(O)c2[C@@H](O[C@H]2C[C@H](N)[C@@H](O)[C@H](C)O2)C1)C(=O)c1ccccc1C3=O,.,.,.,0.137µM*,.,.
CC(=O)N1c2ccc(S(=O)(=O)N3CCC(C(=O)N4CCN(c5ccc(Cl)cc5)CC4)CC3)cc2CC1C (stereo not given),i,5.17µM*,?,?,16.4µM*,-21.8%
COc1ccccc1NC(=O)/C(=C/c1cccc([N+](=O)[O-])c1)c1ccccc1,?,9.2µM*,-29.2%,-16.7%,13µM*,2.9%
O=C(COC(=O)c1cc(S(=O)(=O)N2CCCC2)ccc1O)Nc1ccc(SC(F)F)cc1,i,-0.8%,-24.7%,0.0%,-0.9%,-5.5%
Cc1ccc(S(=O)(=O)NN=CC2(c3ccccc3)CC2)cc1,i,-29.3%,2.7%,.,-17.6%,-3.6%
COc1cc(/C=C2/NC(=O)N(Cc3ccccc3F)C2=O)cc(OC)c1OC,i,16.4µM*,11.5%,12.3%,?,-26.1%
COc1ccc(C(CC(=O)Nc2cc([N+](=O)[O-])ccc2OC)c2ccccc2)cc1 (stereo not given),i,?,-24.8%,5.8%,16.4µM*,-5.6%
COc1cccc(C2(C)NC(=O)N(CC(=O)Nc3ccc(N4CCOCC4)cc3)C2=O)c1 (stereo not given),i,-4.7%,1.7%,6.8%,-25.0%,12.2%
COc1cccc(NC(=O)c2ccc(-c3ccc([N+](=O)[O-])cc3)o2)c1,i,?,-12.1%,-20.2%,-28.8%,-14.9%
CC1Cc2ccccc2N1C(=O)CSc1nnc(N)s1 (stereo not given),i,2.3%,-3.0%,7.3%,-2.6%,0.4%
CCC1CC=CC2C1C(=O)N(Cc1ccccc1)C2c1cc(C)ccc1F (stereo not given),.,.,?,.,.,-47.7%
NC(=O)c1nsc(C(=O)N(c2cccc(F)c2)C(C(=O)NCc2ccccc2)c2ccc(O)cc2)c1N (stereo not given),.,20.6µM*,-7.6%,13.4%,?,-15.4%
OCCN(CCO)CC(O)COc1ccc(C23CC4CC(CC(C4)C2)C3)cc1 (stereo not given),i,7.31µM*,17.8µM*,?,7.31µM*,-87.9%
COc1ccc(S(=O)(=O)N2CCN(c3ccc(F)cc3)CC2)cc1OC,i,-16.8%,-6.4%,-11.0%,-18.6%,-16.0%
CC(C)N(Cc1ccccc1)C(=O)C1CCCN(c2ncnc3onc(-c4ccc(F)cc4)c23)C1 (stereo not given),?,5.17µM*,?,?,7.31µM*,1.6%
CC1CCN(C(=O)c2ccc(NC3=C(Cl)C(=O)N(Cc4ccccc4)C3=O)cc2)CC1,?,11.6µM*,?,?,18.4µM*,-42.8%
CCCNC(=O)CCCN1C(=O)c2ccccc2Sc2ncccc21,i,9.4%,4.7%,9.7%,-19.9%,11.2%
COc1ccccc1N1CCN(C(=O)c2cc3ccccc3[nH]2)CC1,i,?,-13.2%,6.1%,?,-2.0%
C/C(=N\OCc1cccc(C(=O)O)c1)c1ccc(Cl)cc1,i,-16.2%,5.1%,2.82µM*,4.9%,0.0%
CC1CC(C)CN(C(=O)CSc2nnc(-c3ccc(Cl)cc3)o2)C1 (stereo not given),i,18.4µM*,7.0%,-14.0%,?,-20.9%
Cc1cccc(C)c1NC(=O)Cn1nnc(C(=O)Nc2c(C)cccc2C)c1N,i,-14.7%,?,0.2%,3.5%,-0.6%
SMILES,ATXN viability,DT40 TDP1 no CPT,TGFb inhibitor,ATXN2 expr inh,DT40 TDP1 CPT,HepG2 viability
COc1ccc(Nc2nc(N)c3cc(OC)c(OC)cc3n2)cc1,.,18.4µM*,?,.,?,-81.4%
COc1cc(C(=O)NCc2nnc(SCC(=O)Nc3nccs3)o2)cc(OC)c1OC,i,-0.5%,-27.7%,18.1%,13.5%,8.0%
C[C@@H]1C(c2cccc(Cl)c2)=NN(c2ccccc2)[C@H]1C(=O)N1CCOC1=O,.,?,20µM*,-6.4%,?,-47.9%
O=C(Cn1ccc2ccccc21)Nc1ccc2c(c1)OCO2,i,-28.9%,13.4%,3.8%,20.6%,-2.1%
CCOc1ccc(CNC(=O)C2CCCN(c3nn4cc(-c5ccc(OC)cc5)nc4s3)C2)cc1 (stereo not given),.,18.4µM*,0.0%,.,16.4µM*,-15.2%
Cc1ccccc1CNC(=O)c1csc([C@@H]2O[C@H](CO)[C@@H](O)[C@H]2O)n1,i,?,8.6%,18.3%,?,-4.2%
CCC(c1nnnn1CCc1ccccc1)N(Cc1ccco1)Cc1cc2cc(C)cc(C)c2[nH]c1=O (stereo not given),i,23.1µM*,?,-25.9%,18.4µM*,11.1%
COc1ccc(S(=O)(=O)N2CCC(C(=O)Nc3ccc(S(=O)(=O)N4CCCC4)cc3)CC2)cc1OC,i,29.1µM*,-0.5%,-5.0%,?,0.9%
c1ccc2c(NCCN3CCOCC3)nc(-c3ccoc3)nc2c1,.,-5.3%,.,.,15.8%,.
COc1ccccc1NC(=O)Nn1cnnc1,i,-14.8%,-4.7%,-8.3%,2.6%,-14.9%
COc1ccc(N(C(=O)c2snc(C(N)=O)c2N)C(C(=O)NC2CCCC2)c2cc(OC)ccc2OC)c(OC)c1 (stereo not given),i,29.1µM*,3.8%,-16.4%,23.1µM*,-1.8%
COc1ccc(/C=C/C(=O)Nc2ccc3nc(N4CCCCC4)cc(C)c3c2)cc1OC,?,2.59µM*,12.6µM*,?,2.91µM*,-92.9%
COc1cc(CN(C(=O)COc2ccccc2Cl)c2ccccn2)cc(OC)c1OC,i,18.4µM*,-11.7%,6.8%,?,-10.7%
O=C(Nc1cccc(C(=O)OCc2cc(=O)n3ccsc3n2)c1)c1ccc(F)cc1,i,-16.6%,41.5%,1.4%,-24.0%,1.1%
